Test results published in PubChem BioAssay (Tox21).
Activity calls are given as the source filed them. Calls come from the whole dose curve.

Each compound was assayed against Acetylcholinesterase (Homo sapiens) (UniProt P22303) (assay: Acetylcholinesterase (AChE) small molecule antagonists: enzyme-based qHTS assay (AID 1347397; note: nearly all actives have a fitted effect of over 55% in size)). Conditions: Potency: AChE enzyme activity inhibition; outcome: AChE enzyme activity inhibition; series mostly up to 115 µM; activity change, negative = inhibition: at the top concentration.
Sequence of Acetylcholinesterase (Homo sapiens) (P22303 whole entry, looked up): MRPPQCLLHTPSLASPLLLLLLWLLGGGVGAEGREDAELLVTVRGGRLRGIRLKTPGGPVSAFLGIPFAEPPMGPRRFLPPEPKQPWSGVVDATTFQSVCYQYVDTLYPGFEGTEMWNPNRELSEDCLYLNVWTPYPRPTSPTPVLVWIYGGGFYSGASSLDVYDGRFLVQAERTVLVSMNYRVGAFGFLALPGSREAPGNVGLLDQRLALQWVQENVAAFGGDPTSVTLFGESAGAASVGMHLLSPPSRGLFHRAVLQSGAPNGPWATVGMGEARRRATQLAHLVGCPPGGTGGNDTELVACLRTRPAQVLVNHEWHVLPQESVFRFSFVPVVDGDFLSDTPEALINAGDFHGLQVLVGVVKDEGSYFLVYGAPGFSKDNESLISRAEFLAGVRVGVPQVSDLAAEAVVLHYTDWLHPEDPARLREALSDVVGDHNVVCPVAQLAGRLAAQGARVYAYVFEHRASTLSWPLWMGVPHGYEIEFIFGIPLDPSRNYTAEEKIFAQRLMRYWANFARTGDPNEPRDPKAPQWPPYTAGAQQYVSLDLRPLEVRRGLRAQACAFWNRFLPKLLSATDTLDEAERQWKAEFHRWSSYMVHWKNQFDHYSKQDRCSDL
Excerpt: National Center for Advancing Translational Sciences [NCATS]
Division of Preclinical Innovation [DPI]
U.S. Environmental Protection Agency [EPA]
National Institutes of Environmental Health Sciences [NIEHS]
National Toxicology Program [NTP]
U.S. Food and Drug Administration [FDA]
Acetylcholinesterase (AChE) is the primary cholinesterase in the body that hydrolyzes a key neurotransmitter, acetylcholine. Inhibition of AChE activity can lead to neurotoxicity. The known inhibitors include organophosphorous pesticides (OP), chemical warfare agents, drugs, and various phytochemicals.
An enzyme-based assay with the recombinant human AChE and Amplite Colormetric acetylcholinesterase assay kit (AAT Bioquest, Sunnyvale, CA) was used to evaluate the chemicals in the Tox21 10K library that inhibit AChE activity. The assay uses 5, 5-dithiobis-(2-nitrobenzoic acid) (DTNB) to quantify the thiocholine produced from the hydrolysis of acetylthiocholine by AChE.
Tox21 Assay Protocol Summary:
For the enzyme-based AChE assay, recombinant human AChE (50 mU/mL) in 4 uL/well was dispensed into black, clear-bottom 1536-well plates using a Multidrop Combi dispenser (Thermo Scientific, MA). Then, 23 nL of compound or DMSO (vehicle control) was transferred into the assay plates by a Pintool Station (Wako Automation, CA). The plates were incubated for 30 min at room temperature, followed by the addition of 4 uL of colorimetric detection cocktail solution (DTNB, acetylthiocholine) into each well using a Flying Reagent Dispenser (Beckman Coulter, CA) and then 10 min incubation at room temperature.
% is set by controls: 0 for no effect and ±100 for the full control effect; potency is the fitted concentration of half-maximal effect.

Compound | Potency | activity change, negative = inhibition | outcome
CNC(=O)O/N=C(/CSC)C(C)(C)C | 1000 nM (active) |  | 
CCCCCCC(=O)CCCCCC/C=C/C[C@@H](O)[C@H](O)[C@@](N)(CO)C(=O)O |  | 0.415% [at 23.6 µM] (inactive) | 
COc1ccccc1OC |  | -2.32% (inactive) | 
O=C1CC(=O)NC(=O)N1 |  | 0% (inactive) | 
O=C1CCCCC1Cl (stereo not given) |  | -0.136% (inactive) | 
CCN[C@H](C)Cc1cccc(C(F)(F)F)c1 |  | -0.113% (inactive) | 
CNC(=O)Oc1cc(C)c(N(C)C)c(C)c1 | 2250 nM (active) |  | 
Brc1c(Br)c(Br)c(Br)c(Br)c1Br |  | -2.31% [at 10.5 µM] (inactive) | 
O=C(NC(O)C(Cl)(Cl)Cl)NC(O)C(Cl)(Cl)Cl (stereo not given) |  | 0.27% [at 53 µM] (inactive) | 
CCN[C@@H](C)Cc1cccc(C(F)(F)F)c1 |  | 0.596% [at 53 µM] (inactive) | 
O=c1[nH]c2ccccc2n1C1CCNCC1 |  | 0.0747% [at 53 µM] (inactive) | 
CC(C)(C)c1cc(O)ccc1O | inactive |  | 
CC(C)(N)Cc1ccc(Cl)cc1 |  | 0.126% [at 53 µM] (inactive) | 
CN(C)C(=O)Oc1cc(OC(=O)N(C)C)cc(C(O)CNC(C)(C)C)c1 (stereo not given) |  | -14.9% [at 53 µM] (inactive) | 
CN(CCO)CCO |  | 0.408% (inactive) | 
O=c1[nH]oc2c1CCNC2 |  | 0.119% [at 53 µM] (inactive) | 
CCCN1CCC[C@@H]2Cc3nc(N)ncc3C[C@H]21 |  | -5.3% [at 53 µM] (inactive) | 
COC[C@@H](NC(C)=O)C(=O)NCc1ccccc1 |  | 0% [at 53 µM] (inactive) | 
CCNc1nc(NCC)nc(SC)n1 |  | 1.18% (inactive) | 
CC(Cc1ccccc1)NCCn1cnc2c1c(=O)n(C)c(=O)n2C (stereo not given) |  | 1.21% (inactive) | 

Compound | Potency | activity change, negative = inhibition | outcome
COc1ccc(CN2CCNCC2)c(OC)c1OC |  | 1.88% [at 53 µM] (inactive) | 
CON(C)C(=O)Nc1ccc(Br)c(Cl)c1 |  | -0.213% (inactive) | 
Cc1cccc2sc3nncn3c12 |  | -6.2% (inactive) | 
CCC(CC)(CNC(=O)CCCO)c1cccc(OC)c1 |  | -0.0126% [at 53 µM] (inactive) | 
COC(=O)c1ccccc1CS(=O)(=O)NC(=O)Nc1nc(OC)cc(OC)n1 |  | -2.59% (inactive) | 
O=C(NC(=O)c1c(F)cccc1F)Nc1cc(Cl)c(F)c(Cl)c1F |  | -3.69% (inactive) | 
CCN1CCCC1CNC(=O)C(O)(c1ccccc1)c1ccccc1 (stereo not given) |  | -2.77% [at 53 µM] (inactive) | 
[P]#[In] |  | 1.23% (inactive) | 
N[C@@H]1C[C@H]1c1ccccc1 |  |  | inactive
BrCCc1ccccc1 |  | 0.682% (inactive) | 
CC(C)c1ccc(O)cc1 |  | -0.645% (inactive) | 
Oc1ccc(Cc2ccc(O)cc2)cc1 |  | 0% (inactive) | 
CCCCOC(C)=O |  | 0% (inactive) | 
N#CN |  | 0.181% [at 300 µM] (inactive) | 
CCCCS(=O)(=O)Cl |  | 0.114% (inactive) | 
O=C(O)C(Br)(Br)Br |  | 0.24% (inactive) | 
CCCCCCCCSC(=O)Oc1cc(Cl)nnc1-c1ccccc1 |  | 4.87% (inactive) | 
Cc1ccc(-c2nc3ccc(C)cn3c2CC(=O)N(C)C)cc1 |  | 0.41% [at 53 µM] (inactive) | 
O=C(Cl)C(Cl)(Cl)Cl |  | 0.162% (inactive) | 
O=C(Cl)c1ccccc1 |  | 2.32% (inactive) | 
